Screening results as filed in PubChem.
Sampled rows, rich in hits. Any-hit rate of the full collection: about 5.7%.
ATXN viability – Viability Counterscreen for Primary qHTS for Inhibitors of ATXN expression; S2 cells (HEK-293 line with an ATXN2-luciferase reporter) viability, CellTiter-Fluor protease fluorescence, 24 h; Potency, µM (highest dose often 56.7 µM), most hits filed as cytotoxic; 0.49% of 400,000 active; also: potency is read from the fitted curve at half-maximal effect; nearly all actives have a fitted effect of over 40% in size
TGFb inhibitor – qHTS for Inhibitors of TGF-b; Potency, µM (top dose mostly 46.1 µM), for inactives: at the highest dose activity, negative = inhibition, most hits filed as inhibitors; AID 588855, 2011; 1.2% of 410,000 active; HepG2 CAGA-GFP TGF-b/SMAD3 reporter, GFP fluorescence, 18 h; TGF-beta stimulated, 500 pg/mL final; also: potency is read from the fitted curve at half-maximal effect; % is scaled to controls: 0 for no effect and ±100 for the full control effect; nearly all actives have a fitted effect of over 65% in size
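Cell-based qHTS in HEPG2 carrying a CAGA-GFP Smad reporter; compounds added before 500 pg/mL final TGF-beta, 18 h incubation at 37 degrees C, GFP fluorescence quantified per cell by imaging cytometry.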
IL-1B inflam inh – qHTS for Inhibitors of Inflammasome Signaling: IL-1-beta AlphaLISA Primary Screen; activity change, % at 57.5 µM; THP-1 LPS/ATP IL-1B secretion, AlphaLISA, 16 h; stronger effect = lower value; 4.7% of 360,000 active; in the data active = activity change below about -50%; inconclusive = mostly about -30% to -49%; also: % is scaled to controls: 0 for no effect and ±100 for the full control effect
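Secreted IL-1B measured by AlphaLISA bead assay after 16 h compound exposure of THP-1 cells; compounds (final up to 57.5 uM) added 1 h before LPS (250 ng/mL) and ATP (1.25 mM) stimulation; lower signal means less secretion.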
HepG2 viability – qHTS for Inhibitors of TGF-b: Cytotox Counterscreen. Potency, µM (titrated, usually from 46.1 µM), without a hit: at the highest dose activity change, negative = cytotoxicity, hits mostly cytotoxic. AID 588856, 2011. 0.76% of 410,000 active. HepG2 CAGA-GFP viability, ATP luminescence, 18 h; also: potency is read from the fitted curve at half-maximal effect
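CellTiter-Glo luminescence gave cytotoxicity after 18 hours at 37 degrees C. The cells were HepG2 CAGA-GFP in 1% FBS DMEM, stimulated with 500 pg/mL TGF-beta after compound addition. %Activity was normalised to no-cell wells (complete cell-killing) and DMSO (no toxicity), and curves were fitted and classified.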
ATXN2 expr inh – Primary qHTS for Inhibitors of ATXN expression; HEK-293 ATXN2-luciferase reporter, luminescence, 24 h; Potency, µM (doses to about 57 µM), inactives show top-dose activity change, negative = inhibition, most hits filed as inhibitors; 0.72% of 360,000 active; also: potency is read from the fitted curve at half-maximal effect; % is scaled to controls: 0 for no effect and ±100 for the full control effect; nearly all actives have a fitted effect of over 55% in size
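qHTS (up to 57 uM final) was run with 24 h compound exposure of reporter cells at 37 °C. Each well was multiplexed: SteadyGlo luminescence measured ATXN2-luciferase expression after a fluorogenic Gly-Phe-AFC viability readout (25 uM final).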
* hit, by the source's call; i = inactive; ? = inconclusive; · = no result given; [ ] = remark or other dose. Unless noted, calls follow the shape of the dose curve; as a rule, active = well fitted curve in the direction sought with a large enough effect; inconclusive = small, poorly fitted or top-dose-only effect, or another doubt; inactive = no such curve, though single readings can be large; an effect the other way counts as inactive or inconclusive.

SMILES | ATXN viability | TGFb inhibitor | IL-1B inflam inh | HepG2 viability | ATXN2 expr inh
CCOc1cc(/C=N\NC(=O)c2ccc(NC(=O)C(C)(C)C)cc2)ccc1OC(=O)c1ccc(C)cc1 | i | 2% | -5 | -10% | -6%
CCN(CC)CCNC(=O)c1ccc(NC(=O)c2ccc(S(=O)(=O)N3CCCCCC3)cc2)cc1 | ? | ? | -8 | -40% | -8%
COc1ccc2c(c1)c1c(c(=O)n(-c3ccc(OC)c(OC)c3)c(=O)n1CC(=O)N1CCCC1)n2C | i | 2% | · | -12% | -2%
Fc1ccc(Nc2nc(NCc3cccs3)nc3ccsc23)cc1 | ? | ? | -28 | -41% | 0%
O=S(=O)(c1ccc2c(c1)CCCC2)N1CCN(c2nc(-c3ccccc3)nc3ccccc23)CC1 | · | 5% | · | 4% | ·
CCOc1ccc2nc(N(CCCN(C)C)C(=O)c3ccc4c(c3)CCCC4)sc2c1 | i | ? | -58* | 18µM* | ?
Cc1nc(SCc2nc3ccc(Br)cc3[nH]2)c2oc3ccccc3c2n1 | i | ? | · | -10% | -31%
CSc1cccc(NC(=O)CC(c2ccc(F)cc2)N2Cc3ccccc3C2=O)c1 (centres undefined) | · | ? | · | -18% | ·
CCCCOc1ccc(CC(=O)NOC)cc1 | · | -8% | · | 0% | ·
Cc1nc(SCc2nc3ccc(Cl)cc3[nH]2)c2oc3ccccc3c2n1 | ? | 7.9µM* | · | -15% | ?
CCC(C)NC(=O)c1nn(-c2ccc(C)cc2)nc1CO (centres undefined) | · | -12% | · | -5% | ·
CCn1c(N2CCN(C(=S)NC)CC2)nc2ccccc21 | i | 25% | -7 | -2% | -6%
CN1CCCC(CNC(=O)c2cnn(-c3ncc4c(n3)-c3ccccc3CC4)c2C2CC2)C1 (centres undefined) | i | · | · | · | ·
CCCCOc1ccc(CSc2nnc(C)n2N)cc1[N+](=O)[O-] | i | 9% | 2 | -38% | -10%[11.3 µM]
CCCCOc1ccc(CSCCN)cc1Cl | i | ? | -83* | -121% | -6%
Cc1[nH]c2ccccc2c1/C=N/Nc1nc(Nc2ccccc2)nc(N2CCOCC2)n1 | i | -4% | -80* | -32% | -18%
CCN(CC)S(=O)(=O)c1ccc2nc(CCl)[nH]c2c1 | i | 19% | -82* | 14% | -19%
Cc1cccc(-n2cc(-c3ccccc3)c3c(N4CCOCC4)ncnc32)c1 | i | ? | -67* | 10% | ·
Cc1ccc(NC(=O)CN2C(=O)CSc3ccc(S(=O)(=O)N(C)C)cc32)cc1C | i | ? | · | -27% | 9%
COc1ccc(/C=C/c2n[nH]c(=O)c(C#N)c2C)cc1 | i | -2% | -97* | -12% | 5%
CC(NCc1ccc(OCc2ccc(Cl)cc2)cc1)C(O)c1ccccc1 (centres undefined) | ? | 14µM* | -103* | 16µM* | ?
CCS(=O)(=O)Nc1cc(C(=O)N2CCC[C@H]2CO)c2c(c1)nc(-c1ccccc1)n2C | i | · | · | · | ·
Cc1ccc2c(c1)CN(CCNC(=O)c1cccc(Cn3cccn3)c1)CC(C)O2 (centres undefined) | i | · | · | · | ·
CC(C)NC(=O)/C(C#N)=C/c1cccc(NC(=O)c2ccccc2Cl)c1 | i | ? | -104* | -69% | ?
CCc1nc(SCCO)c2oc3ccccc3c2n1 | i | 5% | -23 | -21% | 9%
SMILES | ATXN viability | TGFb inhibitor | IL-1B inflam inh | HepG2 viability | ATXN2 expr inh
COc1cc(/C=N\NC(=O)c2ccc(-c3ccccc3)cc2)cc(Br)c1O | i | 20% | i | -15% | 2%
Cc1oc2c(C)c3oc(=O)c(CC(=O)N4CCCCC4)c(C)c3cc2c1C | · | -16% | · | -1% | ·
Oc1ccc2ccccc2c1CNc1ccc2ccccc2c1 | i | ? | -100* | -57% | -26%
COc1cccc(-n2ccnc2SCC(=O)Nc2ccc(Cl)c(Cl)c2)c1 | · | -21% | · | 1% | ·
O=C(O)Cn1cc(/C=C/[N+](=O)[O-])c2ccccc21 | ? | -22% | -11 | 11% | -27%
Cc1[nH]nc2c1C(c1cc(Br)cs1)C(C#N)=C(N)O2 (centres undefined) | i | 10µM* | -101* | -65% | -39%
CCOc1ccc2[nH]c(=O)c(CN(CCN3CCCC3)C(=S)Nc3ccccc3OC)cc2c1 | i | -18% | -62* | -19% | -19%
Cc1nonc1NC(=O)CSc1nc(C2CCCCC2)nc2ccccc12 | i | 0% | -74* | -23% | -30%
CCCCN(C)C(=S)Nc1ccc2nc(N3CCN(CC)CC3)cc(C)c2c1 | i | 1% | 0 | -15% | -1%
Cc1cccc(OCc2nc(C#N)c(N3CC(C)CC(C)C3)o2)c1 (centres undefined) | ? | -17% | -10 | -14% | -3%
CCCCN(C(C)=O)c1ccc2c(c1)C1CC2CCN1C(=O)OCc1ccccc1 (centres undefined) | ? | 13µM* | 6 | -27% | ?
COc1ccc(Cc2nn3c(-c4ccccc4OC)nnc3s2)cc1 | i | -10% | -3 | -9% | 5%
C/C(=N/NC(=O)c1ccncc1)C(=O)O | i | · | · | · | 8%
O=C(NC1CCCCC1)C(c1cccs1)N(Cc1cccs1)C(=O)c1cccs1 (centres undefined) | i | -13% | -66* | -2% | ?
CCN(CC)c1ccc(NC(=O)c2cccn2-c2nnc(N3CCCCC3)s2)c(C)c1 | · | ? | · | -35% | ·
CNCCC=C1c2ccccc2CCc2ccccc21 | i | 54% | -64* | -35% | -4%
O=C(NNc1ccccc1)Nc1cc(Cl)ccc1Cl | i | 6% | -97* | -28% | -18%
O=C(NCCn1cc(SCc2ccccc2F)c2ccccc21)c1cccs1 | ? | 10µM* | · | -29% | ?
COC(=O)CC1CC2(C(=O)OC)c3[nH]c4ccccc4c3CCN2C1=O (centres undefined) | i | 1% | 17 | -22% | -5%
CCn1ncc(Cl)c1C(=O)NC(=S)Nc1ccccc1Br | i | 0% | -85* | -14% | 30%
O=C(O)c1ccc(NC(=O)c2cc3c([nH]c2=O)CCCC3=O)cc1 | · | 13% | · | -15% | ·
CCOC(=O)c1cc(-c2cccnc2)nn1-c1ccccc1 | i | -8% | -98* | -14% | -9%
